In the library only some 19% were active in any assay of this set; here they are far more common.
TDP1 cell CPT = growth inhibition of DT40 Tdp1-/-;hTDP1 cells with camptothecin (screen for TDP1 inhibitors) | chicken DT40 Tdp1-/-;hTDP1 cells + 20 nM CPT, ATP luminescence, 48 h | Potency, µM (top dose mostly 46.2 µM), without a hit: top-dose activity change, negative = growth inhibition, most hits filed as inhibitors | 420,000 compounds, 12% hits | AID 686979; further: potency means the concentration at half of the fitted maximal effect; nearly all actives have a fitted effect of over 55% in size
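Chicken DT40 Tdp1-/- cells stably complemented with human TDP1 were seeded at 400 cells/well in medium containing 20 nM camptothecin, exposed to pin-transferred compounds, and grown at 37 °C for at least 48 hr. Viability was read as ATP luminescence.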
TDP1 cell noCPT = qHTS for Inhibitors of human tyrosyl-DNA phosphodiesterase 1 (TDP1): qHTS in cells in absence of CPT | DT40 Tdp1-/- hTDP1 cells, no CPT, ATP luminescence, 48 h | Potency, µM (series often up to 46.2 µM), for the others: at the top dose activity change, negative = growth inhibition, actives largely listed as inhibitors | 420,000 compounds, 15% hits | AID 686978, 2013; further: potency means the concentration at half of the fitted maximal effect; nearly all actives have a fitted effect of over 55% in size
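Stably hTDP1-transfected Tdp1-null chicken DT40 cells were treated with library compounds minus camptothecin and grown for at least 48 hr at 37 °C, after which cellular ATP was quantified by luminescence.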
IL1B secr inh = inhibitors of inflammasome signaling (IL-1 beta secretion) | THP-1 LPS/ATP IL-1B secretion, AlphaLISA, 16 h; hits give low values | activity change, % at 57.5 µM | 360,000 compounds, 4.7% hits; in the data active means activity change below about -50%; inconclusive means mostly about -30% to -49%
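Secreted IL-1B measured by AlphaLISA bead assay after 16 h compound exposure of THP-1 cells; compounds (final up to 57.5 uM) added 1 h before LPS (250 ng/mL) and ATP (1.25 mM) stimulation; lower signal means less secretion.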
HT1080 IDH1KD tx = HT-1080 IDH1 knockdown cell toxicity (counter line); HT-1080 IDH1 knockdown viability, ATP luminescence, 48 h; Potency, µM (highest dose often 46.1 µM), without a hit: at the top dose activity, negative = toxicity, most hits filed as cytotoxic; 360,000 compounds, 2% hits; AID 686971;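 further: potency means the concentration at half of the fitted maximal effect; 0% = DMSO wells and -100% = cell-free medium wells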
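Assay cells: HT-1080 with IDH1 knockdown, 750 per well, RPMI/5% FBS. Exposure: 48 h at 37 °C following 2 h pre-incubation. Read: CellTiter-Glo luminescence; fitted concentration-response, curve class assigned.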
HT1080-NT tox = kills 2HG-producing HT-1080-NT fibrosarcoma cells; AID 686970; HT-1080-NT fibrosarcoma viability, CellTiter-Glo ATP luminescence, 48 h; 360,000 compounds, 1.6% hits; Potency, µM (titrated, usually from 46.1 µM), for the others: top-dose activity, negative = less viability, actives largely listed as cytotoxic;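 further: NT is the 2HG producing partner of a matched IDH1 knockdown line; potency means the concentration at half of the fitted maximal effect; 0% = DMSO-treated cells and -100% = media-only wells without cells; nearly all actives have a fitted effect of over 55% in size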
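Compounds were tested in concentration-response format on HT-1080-NT cells for 48 hours at 37 degrees C. Cell viability came from CellTiter-Glo luminescence; curves were classified by r2, response magnitude and activity.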
Active calls of the source: *; i = inactive; ? = inconclusive; · = not tested or not shown; [ ] = dose if it differs, or a comment. Unless noted, the call rests on the fitted dose curve; in most records, active means well fitted curve in the direction sought with a large enough effect; inconclusive means small, poorly fitted or top-dose-only effect, or another doubt; inactive means no such curve, though single readings can be large; an effect the other way counts as inactive or inconclusive. Unless noted, on the % scale 0 is the no-effect control and ±100 the full control effect.

SMILES	TDP1 cell CPT	TDP1 cell noCPT	IL1B secr inh	HT1080 IDH1KD tx	HT1080-NT tox
CC(=O)NC(=S)Nc1ccc(NC(=O)COc2ccc(Cl)cc2Cl)cc1	?	6.51µM*	?	?	?
Cc1ncc(N=Nc2ccccc2Cl)c(-c2ccccc2)n1	?	?	?	16.5%	8.1%
O=C(NCCCn1cccn1)c1cc(COc2ccccc2)on1	?	?	-0.2	4.5%	0.1%
COC(=O)c1ccc(C(=O)OC)c(NC(=O)COC(=O)C2CCC(C(C)(C)C)CC2)c1 (centres undefined)	23.1µM*	?	29.7	-11.1%	-1.2%
COc1ccc(CNC(=O)c2ccc(NC(=O)N3CCCCc4ccccc43)cc2)cc1	?	18.4µM*	·	·	·
COc1ccccc1NC(=O)c1c(NC(=O)c2cccs2)sc2c1CCC(C(C)(C)C)C2 (centres undefined)	-6.0%	-3.5%	·	·	·
CCOc1ncccc1C(=O)OCC(=O)Nc1nnc(-c2ccccc2)o1	?	23.1µM*	8.6	-2.6%	-0.4%
CCCCc1ccc(NC(=S)Nc2ccc(Nc3ccc(OC)cc3)cc2)cc1	18.4µM*	20.6µM*	0.0	?	-8.3%
CCOc1ccc2nc(N(Cc3cccnc3)C(=O)C3CCCCC3)sc2c1	?	-23.7%	·	·	·
CC(C)(C)c1ccc(Cn2nnc3c(=O)[nH]c(C4CCN(C(=O)c5ccco5)CC4)nc32)cc1	-20.2%	?	-67.2*	?	?
CCN(c1ccccc1)S(=O)(=O)c1ccc(C(=O)Nc2cccc(C)n2)cc1	23.1µM*	11.6µM*	?	-14.5%	0.0%
Cc1cc(C)n(CC(C)NCc2cn[nH]c2-c2ccc(C)c(C)c2)n1 (centres undefined)	-22.8%	-28.8%	6.7	-4.0%	-10.3%
c1ccc(C2=Nc3ccccc3NC(c3ccccc3)C2)cc1 (centres undefined)	?	14.6µM*	-15.6	-22.7%	4.0%
COc1cc(C(=S)N2CCOCC2)cc(OC)c1OC(=O)c1cccc(C)c1	-25.9%	?	22.7	-4.1%	-6.3%
CCc1ccc2ncc3c(-c4ccccc4)nn(-c4ccccc4)c3c2c1	?	13µM*	·	·	·
CCCC(=O)N1CCN(c2ccc(NC(=O)C(C)(C)C)cc2Cl)CC1	20.6µM*	?	0.5	-21.7%	-1.9%
COCCCN=C1NN=C(c2cc(C)n(-c3ccccc3)c2C)CS1	?	16.4µM*	39.2	12.8%	6.6%
CCOc1ccc(Cl)cc1-c1cc(C(=O)Nc2ccc(C(C)C)cc2)[nH]n1	?	16.4µM*	-8.9	-25.2%	-23.8%
COc1ccc(C(=O)NC(CC(=O)O)c2cc([N+](=O)[O-])ccc2Cl)c(SC)c1 (centres undefined)	13.5%	-11.8%	7.7	-15.5%	2.0%
CCN(CC)CCN(C(=O)C1=COCCO1)c1nc2c(OC)ccc(OC)c2s1	5.7%	-13.3%	i	8.7%	-0.2%
Nc1ccc(/C=C/c2ccc3cccnc3c2)cc1	?	15.8µM*	·	·	·
CCOC(=O)c1c(C)c(C(=O)Nc2ccc3c(c2)OCO3)c(C)n1C	0.6%	-4.1%	0.0	2.6%	15.6%
CCOC(=O)c1cnn(-c2ccc(OC)cc2)c1C1CCN(C(=O)OC(C)(C)C)CC1	?	25.9µM*	·	·	·
O=C(Nc1ccc(N2CCN(C(=O)c3ccccc3)CC2)cc1)c1ccc2c(c1)OCO2	14.6µM*	18.4µM*	-78.4*	-12.6%	-0.3%
COc1ccc(N2CCN(C(=O)CC(C)S(=O)(=O)c3ccc4c(c3)NC(=O)CO4)CC2)cc1 (centres undefined)	14.6µM*	13µM*	0.0	-10.4%	-20.2%
SMILES	TDP1 cell CPT	TDP1 cell noCPT	IL1B secr inh	HT1080 IDH1KD tx	HT1080-NT tox
CC1(C(=O)Nc2ccc(F)c(Cl)c2)Cc2c(-c3cccc(C(N)=O)c3)ccnc2O1 (centres undefined)	?	?	-9.9	?	?
CN1C2CCC1CC(OC(c1ccccc1)c1ccccc1)C2 (centres undefined)	?	-35.9%	?	?	-21.4%
OCCSc1nc(-c2ccccc2)nc2ccc(F)cc12	?	?	-3.6	-0.9%	-0.9%
Cc1c(Cl)c([N+](=O)[O-])nn1CCCC(=O)Nc1cccc(Cl)c1Cl	?	?	-15.6	7.5%	2.0%
Cc1ccc(C)c(NC(=O)C2CCN(c3ncnc4c3nc3n4CCCCC3)CC2)c1	-10.9%	1.9%	·	·	·
CCc1ccc(C2=C(C)C(N3CCC(C(=O)NCc4ccccc4)CC3)=NS2(=O)=O)cc1	3.7%	-23.5%	·	·	·
COc1ccc([C@@H]2C[C@H]3[C@@H](CN2S(=O)(=O)c2ccccc2)C(=O)C[C@@H](c2cccc(Cl)c2)N3S(=O)(=O)c2ccc(C)cc2)cc1	-10.3%	-0.4%	11.0	11.0%	14.7%
CC(C)(Oc1ccc(Cl)cc1)C(=O)O/N=C(\N)c1ccncc1	?	?	9.2	-1.1%	-10.2%
c1ccc2c(-c3cccc4nccn34)cncc2c1	?	?	-3.8	-7.7%	1.0%
CCCCc1ccc(NC(=S)Nc2cccnc2)cc1	-0.4%	-18.3%	14.0	-0.9%	7.3%
CC/C=C(\C(=O)N[C@@H]1C(=O)N2C(C(=O)OCOC(=O)C(C)(C)C)=C(COC(N)=O)CS[C@H]12)c1csc(N)n1	-3.4%	-10.0%	·	·	·
COCOc1ccc(/C=C/C(=O)c2c(OCOC)cc(OCOC)c(CC=C(C)C)c2O)cc1OCOC	?	?	18.9	7.7%	2.6%
COc1cccc(-c2cc(C(F)(F)F)n3ncc(C(=O)N4CCc5ccccc5C4)c3n2)c1	16.4µM*	18.4µM*	-8.5	15.7%	25.4%
Cc1cccnc1CCNCc1c(C(=O)N2C[C@@H](C)O[C@@H](C)C2)nc2ccc(Cl)cn12	-8.1%	-10.6%	-7.5	-22.3%	-1.7%
CN1CCN(CC(=O)Nc2ccc(Cl)cc2Cl)CC1	-12.7%	-1.4%	-7.6	-1.3%	-6.6%
COc1ccccc1N1CCN(C2=NS(=O)(=O)c3ccccc32)CC1	-25.8%	?	19.5	-2.6%	2.0%
